High-throughput results deposited in PubChem BioAssay by National Center for Advancing Translational Sciences (NCATS).
HCMV inh – qHTS Assay for inhibitors of the human cytomegalovirus (HCMV); HFF cells, HCMV-luciferase reporter, 72 h; active compounds read low; activity change, negative = inhibition, % at 57.5 µM; actives 4.5% (n = 410,000); in the data active = activity change below about -60%; inconclusive = no clear call, values can overlap the other calls; inactive = above about -39%
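Two compound doses tested in HFFs infected with HCMV-luciferase, MOI 1 PFU/cell, 72 h at 37C. Lysate luminescence read with OneGlo; data normalized against buffer-only and 10uM Salinomycin inhibitor controls.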
AmpC detergent – qHTS Inhibitors of AmpC Beta-Lactamase (assay with detergent); P00811; AmpC hydrolysis of nitrocefin, absorbance 480 nm, 0.01% Triton; Potency, µM (series often up to 114 µM), hits mostly inhibitors; actives 0.041% (n = 370,000); note: nearly all actives have a fitted effect of over 25% in size
Target sequence (P00811 whole entry, looked up): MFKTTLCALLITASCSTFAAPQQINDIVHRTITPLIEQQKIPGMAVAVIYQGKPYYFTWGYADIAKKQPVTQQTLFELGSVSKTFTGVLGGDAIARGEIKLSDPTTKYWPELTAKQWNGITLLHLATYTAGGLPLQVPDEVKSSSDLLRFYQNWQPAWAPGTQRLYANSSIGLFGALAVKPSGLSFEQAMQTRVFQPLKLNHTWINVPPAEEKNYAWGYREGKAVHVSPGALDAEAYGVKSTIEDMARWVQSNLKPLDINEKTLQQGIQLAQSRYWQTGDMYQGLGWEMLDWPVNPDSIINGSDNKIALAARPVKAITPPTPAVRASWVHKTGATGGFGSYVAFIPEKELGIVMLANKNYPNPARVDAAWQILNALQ
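AmpC (5.3 nM in the dispensed reagent) in 20 mM phosphate pH 7.0 with 0.01% (detergent screen) or 0.0001% Triton X-100 was preincubated with compounds for 15 min at room temperature. Nitrocefin was then added from an 800 uM solution, and hydrolysis was followed at 480 nm.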
AmpC inh no detg – qHTS Inhibitors of AmpC Beta-Lactamase (assay without detergent) | P00811 | AmpC nitrocefin hydrolysis, absorbance 480 nm, 0.0001% Triton | Potency, µM (highest dose often 57.1 µM), actives largely listed as inhibitors | actives 0.52% (n = 330,000); note: nearly all actives have a fitted effect of over 20% in size
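AmpC (5.3 nM in the dispensed reagent) in 20 mM phosphate pH 7.0 with 0.01% (detergent screen) or 0.0001% Triton X-100 was preincubated with compounds for 15 min at room temperature. Nitrocefin was then added from an 800 uM solution, and hydrolysis was followed at 480 nm.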
HCV inh – qHTS Assay for Inhibitors of Hepatitis C Virus (HCV); Huh7.5.1 HCVcc-Cre infection, luciferase reporter, 44 h; Potency, µM (top dose mostly 41.8 µM), most hits filed as inhibitors; actives 3.4% (n = 340,000); AID 651820, 2012
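Reporter virus HCVcc-Cre (~0.5 moi) infects cells exposed to compound; seeding density 1,000 cells/well with 4 h settling beforehand. Luminescence, 15 sec read, taken 44 h post-infection following a 15 min RT substrate incubation.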
FMDV antiviral – High Throughput Screening for Foot and Mouth Disease Virus Antivirals. FMDV antiviral cell-based qHTS. actives 1.2% (n = 410,000). Potency, µM (highest dose often 57.9 µM), actives largely listed as inhibitors. AID 1159524, 2015; calls by dose curve; tested in HEK293T cells; note: read-out not given here; nearly all actives have a fitted effect of over 45% in size
Numbers stand for hits; . = inactive; ? = inconclusive; / = no result shown; + = active, no number; ! = a repeat was not active; [ ] = dose if it differs, or a comment. Shown are actives, neighbours in structure and some others; about 7.3% of the full set was active somewhere. Unless noted, calls come from the whole dose curve; as a rule, active = well fitted curve in the direction sought with a large enough effect; inconclusive = small, poorly fitted or top-dose-only effect, or another doubt; inactive = no such curve, though single readings can be large; an effect the other way counts as inactive or inconclusive.

SMILES | HCMV inh | AmpC detergent | AmpC inh no detg | HCV inh | FMDV antiviral
Cc1ccc(C)n1C1C(=O)N(Cc2ccc(C(F)(F)F)cc2)c2ccc(F)cc21 (stereo unspecified) | . | / | / | / | /
Cc1c(Cl)cccc1NC(=S)NCCc1ccc(C(F)(F)F)cc1 | . | . | . | 11µM | .
COc1ccc(NC(=O)CSc2nc3nc(C)c(Cc4ccc(C)cc4)c(C)n3n2)cc1OC | . | . | / | / | ?
Cc1ccc(C(=O)NC2CCS(=O)(=O)C2)cc1S(=O)(=O)N1CCCC1 (stereo unspecified) | . | . | . | . | .
O=C(NNC(=O)c1ccc(NC(=O)c2ccccc2)cc1)c1ccc(F)cc1 | . | ? | . | . | .
COc1cccc(-c2nc(NCCN3CCOCC3)c3ccccc3n2)c1 | / | / | / | / | .
CCc1ccc(OCCNC(=O)c2ccccc2SCc2ccc(F)cc2)cc1 | ? | . | . | ? | ?
CCOc1ccc(-c2cc(C(=O)N3CCN(c4ccccn4)CC3)c3ccccc3n2)cc1 | . | ? | . | 7.1µM! | .
CCN(CC)CCNC(=O)c1ccc(NC(=O)c2ccc(Cl)c(S(=O)(=O)N3CCCCCC3)c2)cc1 | -60 | . | . | 14µM | .
CCOC(=O)c1[nH]c(C)c(C(=O)NCCc2ccccc2)c1C | . | . | / | / | .
Cc1ccc(Nc2nnc(-c3ccc(C)c(S(N)(=O)=O)c3)c3ccccc23)cc1 | . | . | / | / | .
CCCCn1c(CCC)nc([N+](=O)[O-])c1Sc1ccc(Cl)cn1 | -77 | . | . | . | ?
CC(=O)Nc1c(Cl)cc2c(c1Cl)Cc1cc(C#N)ccc1-2 | . | / | / | ? | .
COC(=O)Cc1ccc(NC(=S)N2CCN(c3cccc(O)c3)CC2)cc1 | -64 | . | . | ? | ?
CN(C)c1ccc(C=Cc2ccnc3ccccc23)cc1N | . | / | / | / | .
CC(Oc1ccc(Cl)cc1)C(=O)NCCN1C(=O)S/C(=C\c2cccnc2)C1=O (stereo unspecified) | -71 | . | . | ? | 40µM
CC(=O)CCc1oc2c([N+](=O)[O-])cccc2c1-c1ccc(C)o1 | . | . | . | 12.6µM | .
CN(C)c1ccc(C=Nc2ccccc2)cc1 | . | ? | . | . | /
O=[N+]([O-])c1ccc(Oc2cccnc2)c([N+](=O)[O-])c1 | . | / | / | ? | 31.6µM
COc1cccc(NC(=O)CSc2nc3c(sc4ccccc43)c(=O)n2CCN(C)C)c1 | . | . | . | ? | .
COC(=O)Cc1ccc(NC(=S)N2CCN(c3ccc(OC)cc3)CC2)cc1 | . | . | . | . | .
CC[C@H]1CC2CN3CCc4c([nH]c5cc(OC)ccc45)[C@](C(=O)OC)(C2)[C@H]13 | / | / | / | 35.5µM | .
CS(=O)(=O)Nc1cccc(Nc2nccc3[nH]c(-c4cccc(C(F)(F)F)c4)cc23)c1 | . | / | / | / | /
Cc1ccc(Nc2nc(N3CCOCC3)nc(N3CCOCC3)n2)cc1 | -65 | . | . | ? | .
O=C(Nc1ccccc1C(=O)Nc1nnc(C(F)(F)F)s1)c1ccccc1 | -99 | ? | . | . | ?
SMILES | HCMV inh | AmpC detergent | AmpC inh no detg | HCV inh | FMDV antiviral
CN1/C(=C/c2cc[n+](C)c3ccccc23)C=Cc2ccccc21 | / | ? | . | ? | 14µM
Cc1cccc(-c2noc(CN(C(=O)c3c(-c4ccccc4Cl)noc3C)C(C)C)n2)c1 | . | ? | . | 10µM | .
Cc1cccc(OCC(=O)Nc2ccc(S(=O)(=O)N3CCCC3)cc2)c1 | . | ? | . | . | ?
Cc1csc(NC(=O)c2ccc(S(=O)(=O)N3CCCC3)cc2)n1 | . | . | . | . | .
Cc1cc(NCCCn2ccnc2)n2nc(-c3ccc(Cl)cc3)cc2n1 | . | . | . | . | .
O=S(=O)(CCSc1ccc(C(F)(F)F)cn1)c1ccccc1 | -60 | . | . | . | .
CCn1c(C)c(C)c2cc(C(=O)Nc3cccc(Cl)c3)ccc21 | . | . | . | 2µM | .
COc1ccc(/C=C/c2ccc3cccc(O)c3n2)c(OC)c1OC | -94 | . | . | . | .
O=C(N/N=C/c1cccc2ccccc12)c1ccncc1 | . | ? | . | . | .
N#CC(c1ccccc1)C(CC(=O)c1ccccc1)c1ccccc1 (stereo unspecified) | . | / | / | / | .
CN(C)c1ccc(C=Cc2ccnc3c(O)cccc23)cc1 | -99 | / | / | / | .
COC(=O)C1=C(c2cc3ccccc3o2)C[C@@H]2CC[C@H]1N2C(=O)N1CCCCC1 | . | / | / | ? | ?
CCOC(=O)c1cnc2ccc(C)cc2c1N(C)Cc1ccccc1 | -60.1 | . | . | . | .
CCOC(=O)CCc1c(C)c2ccc(OC3CCCCC3=O)cc2oc1=O (stereo unspecified) | . | . | . | . | ?
Cc1ccc(NS(=O)(=O)c2ccc(Br)s2)nc1 | ? | . | .[2.29 µM] | 3.5µM | .
CCN(CC(=O)Nc1ccc(NC(C)=O)cc1)C(=O)/C=C/c1ccco1 | . | . | . | . | .
COc1ccc(C2c3c(-c4ccccc4)n[nH]c3C(=O)N2c2ccc(C(=O)O)cc2)cc1 (stereo unspecified) | . | . | . | . | .
CCOC(=O)c1c(-c2ccco2)csc1NC(=O)CSc1nnc(N)s1 | . | . | . | 11.2µM | .
CCCN(CC(=O)Nc1ccc(Cl)cc1Cl)C(=O)/C=C/c1ccco1 | -66 | . | . | ? | .
O=C(CSc1ncn[nH]1)Nc1ccc([N+](=O)[O-])cc1Br | -65 | . | . | . | .
Nc1cc(=O)[nH]c(SCC(=O)Nc2ccccc2Sc2ccc(Cl)cc2)n1 | . | . | .[11.4 µM] | ? | ?
C[C@]1(O)CC(=O)C=C[C@H]1Nc1ccccc1 | ? | / | / | . | 25µM
Cc1cc(C)nc(NS(=O)(=O)c2ccc(Br)s2)c1 | . | . | . | . | .
CC(=O)c1ccc(NC(=O)COC(=O)c2ccc(F)cc2F)cc1 | ? | ? | . | . | .
CC(C)(C)c1ccc(-c2noc(CCC(=O)Nc3cccnc3)n2)cc1 | -75 | . | . | ? | .
SMILES | HCMV inh | AmpC detergent | AmpC inh no detg | HCV inh | FMDV antiviral
Cc1cccc(-c2noc(CN(C(=O)c3ccc(C)c(C)c3)C(C)C)n2)c1 | -94.6 | . | / | / | ?
CCOC(=O)c1c(-c2ccc(OC)cc2)csc1NC(=O)CCN1C(=O)c2ccccc2C1=O | . | . | . | ? | .
CCn1c(=O)n(CC)c2cc(NS(=O)(=O)c3ccccc3)ccc21 | . | . | . | . | .
COc1ccc(CCNC(=O)c2ccc(CS(=O)Cc3ccc(C)cc3)o2)cc1OC (stereo unspecified) | . | . | . | ? | .
CN(C)C(=S)Nc1nc2ccccc2s1 | . | . | . | 14µM | .
CCOc1cc(N2CCOCC2)c(OCC)cc1NC(=O)COc1cccc(CC)c1 | . | . | . | 10µM | .
